Laboratory results published in PubChem BioAssay AID1508600 (Functional Genomics Laboratory (NCATS/FGL), 2020).
Hit rate of the full screen: of about 53,000 sequences, about 3,700 (7%) were called active. The sample as a whole holds a higher share of actives than the screen did. Unmarked numbers belong to inactive results.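 How the source made its calls: active means gene knockdowns whose robust z-score for IL-1 alpha signal is at least 2 or at most -2, so actives lie on both sides; inactive means the rest.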

Test: Components of the Cytosolic LPS Sensing Pathway: Gene Identification via Genome-wide siRNA Screen;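 further: robust z of the log signal after scaling to non-targeting control siRNA wells of the plate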
Details: RAW264.7 macrophages, IL-1a HTRF, actives lie on both sides, screened at 100 nM (by protocol), cells primed 5 h with Pam3CSK4 first
Outline: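 Supernatant IL-1a by HTRF from RAW264.7 cells primed with Pam3CSK4 (5 hours) and transfected with LipidA (24 hour) after 48h siRNA knockdown at 100 nM; cell viability checked with CellTiter-Glo.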

Row | Sequence | z-score
1 | GCCUGACGGCACGUAUGUATT against Acox1 | 0.527
2 | GGUGCUCACGUUUUUCUUATT against B3galnt1 | 0.348
3 | CGGAAGAACUACAAGUCGATT against Sipa1l3 | 2.09 (active)
4 | CCUGCACUACUGGAUUGGATT against Vill | 0.265
5 | GCUUUAUUCACUCACUUUCTT against Chsy3 | 0.814
6 | GCAAAGUUCACCUAAUUGGTT against Lipc | -1.03
7 | GGGUAGGCAAAGUUUUCAATT against 1700029M20Rik | 4.63 (active)
8 | GGAUACUGCCAUUCAUAGGTT against Cstdc2 | -0.182
9 | GCUUUGGUGCACUUGCUUUTT against Akr1c13 | 2.2 (active)
10 | GGUCAGAAGGUGUGUUAUATT against Rad52 | 0.338
11 | GCAUCAGAUUAUCUCACUGTT against Mtrf1l | 0.261
12 | GCUCAUUGAGUACAAGACCTT against Ndufs2 | 1.76
13 | GGAAGGACAAAGAAAGCCUTT against Fbxw4 | -0.286
14 | GCUUUCUUUUGCACUUGAATT against Ctc1 | -1.1
15 | GGUGGAGAAGAGUUUCUGCTT against Gpr132 | 0.375
16 | GCAUUCACCGUACGUAUUCTT against Id4 | 0.187
17 | GGGCUUCACCCUCAUACAATT against Pirt | 2.26 (active)
18 | GGUGGUAUUGUUGGCUUUATT against Olfr1297 | 0.293
19 | CCACUCAAGCGGUAAGGAUTT against Slc22a1 | 4.16 (active)
20 | GGAAAUUUCAGUCGAACAGTT against Arhgap31 | 0.333
21 | GGAAGGAUUGCCUUUAGGATT against Rbm12b2 | 0.29
22 | GGGUCAGAGUUUUUCCAUCTT against Otog | 2.72 (active)

Row | Sequence | z-score
23 | GGUAGCACUUACGUGAAAUTT against Mbd2 | -0.655
24 | GGAUGUAAAGAGGAAUCUCTT against Abca16 | -0.748
25 | GGAAGAUGAUGUUUUAGGUTT against Pde7a | 0.271
26 | GGCUUAAUUGCUAGCCAAGTT against Slc7a13 | 0.849
27 | GCACUCAGCUAGGUGAAGATT against Hnrnpul1 | -0.186
28 | GCACAUCGGCCUUAAGUCATT against Supt4a | -0.833
29 | GGAUUAAAGCAGAAUAUGATT against Paics | -0.561
30 | GGUAUGUCUAAGAAAACCATT against Pi4ka | 0.173
31 | CCUUGCCAUAAGUGAUUUATT against Npffr2 | 0.876
32 | GGAAGUAGCUUAUUGUUCUTT against Polr2b | -2.69 (active)
33 | GGACACCACGUUCACCAAGTT against Rbm38 | -0.36
34 | GGUAUUCCUGUCUCAGGUCTT against Matn1 | -0.59
35 | GGCCUACCUAUAGAAAUGATT against Pgap1 | 0.208
36 | GGAAAAACUCCCUCGGUACTT against Rps11 | 0.683
37 | GGAAAACAGUGGUAGCUUATT against Cnp | 0.187
38 | CCGAAAGAUCAGCACAUCCTT against Olfr24 | -0.184
39 | GGCUGUUAUACACUAUCUGTT against Tirap | -2.71 (active)
40 | CUCUAUCUCAUUGCAGUCCTT against Olfr671 | -0.0809
41 | GGGAUUUUGUACAUUUUUGTT against Egln3 | 1.51
42 | GGUUGUCUUCAACACCAAATT against Lgals7 | -0.147
43 | UGUGCCCUAUAGAACCUGUTT against Krtap13-1 | 0.394
44 | GGAAGUAUUUCACAUGUGATT against Dctn1 | -0.299

Row | Sequence | z-score
45 | GGACUUCGACAAACUGAAGTT against Zfp532 | 0.547
46 | GCUAUUCAAUCUGAGGAAATT against Olfr1278 | 0.246
47 | CCUUGUUUUUCACAAAUCATT against Usp7 | -0.182
48 | CCAUUCGAGAUGAGAAGAATT against Gcc1 | -0.287
49 | GCCAAUUUGAAUGGGAUGUTT against Magohb | -2.25 (active)
50 | CCUACAACGAACGGGAGAATT against Dpm1 | 0.408
51 | GGAGAUGGCCGACUUCUAUTT against Coa8 | 0.934
52 | GGGAUUGCAUGGUUAAACUTT against Nfam1 | -0.901
53 | CCUAGUAAUCAGUUUGAAUTT against Ak4 | 1.17
54 | GGUAAGGAAAACAAAUAUGTT against En1 | 2.13 (active)
55 | GGAUAAUGUGAAGUUCAAGTT against Rpl38 | 0.493
56 | CCUACGUCAUUUCAGCACCTT against Hc | 0.356
57 | GGAGAAGAAUUCUUACAGGTT against Fbxo16 | 0.468
58 | GGAUUCAGGGAACAGCAAUTT against Ntrk3 | -3.08 (active)
59 | GGAGCUAAAGCUGCUGAUUTT against S100g | -0.404
60 | GGAUCUAAAGCUUGAACCUTT against Pheta1 | 1.24
61 | GGACCUGAUCUUCAGGUUUTT against Gpc5 | 1.73
62 | CCUGGGCCUUAACAAGAAGTT against Upf1 | -1.32
63 | CGGUCAAGGACAGGAAGUGTT against Eif4b | 0.518
64 | GGUCAAGGUAGGCAAUGAATT against Stau2 | -2.32 (active)
65 | CCUUAAAAACUCGAGUAAATT against Gla | 0.384
66 | GGCGAAUUAAUUAACCGCCTT against Abcb10 | 0.798

Row | Sequence | z-score
67 | GACAAGCUGUGGAGAAGUGTT against Lce1b | 0.298
68 | GGGUCUAUCAGCUACAUCATT against Acsl6 | -1.28
69 | GGACGAAUUUCUUACAGUATT against Mterf4 | 2.2 (active)
70 | GGCUUCUUUUUAAAAGUAGTT against Pcid2 | -1.28
71 | CGCAGAGAAGGACUAUCUUTT against Ush1c | -1.58
72 | CCGAUAAAAGAUGACCUCATT against D17H6S56E-5 | -0.241
73 | GGCUAUUUUGCUGUACCUCTT against Gbgt1 | 0.589
74 | GCUGAACCUGCAGCACAUCTT against Mettl7a2 | -0.0665
75 | GGAGACACAAAAGAAGAUATT against Sec14l4 | -0.359
76 | GCUAGAAAGGACUUCGUGGTT against Pla2g4f | -2.36 (active)
77 | GGUCAUGGCUGGAUUUCUUTT against Olfr1462 | -2.42 (active)
78 | GGCUCCUAACUCACUGGGATT against Ormdl1 | 0.0548
79 | GGAGUUUGAAGACUUUUUGTT against Pstpip2 | 0.24
80 | GCUUUCUGAAGUAGCAAAGTT against Nit2 | 0.42
81 | GGAAUUACGAAGCUGUGUGTT against Cdkl3 | -2.36 (active)
82 | GCGUAUUCAGCUGGGAUAGTT against Marveld2 | -2.42 (active)
83 | GGUGCUUUGUAAACUGUCUTT against Slc26a11 | -2.99 (active)
84 | GCUUCUGUUCGUUACGUCCTT against Ndufc2 | 2.55 (active)
85 | GUGAACAACAUCCAAGCGATT against Dhrs7c | 0.183
86 | GGAGUAUAUCUCGUUUAUATT against Ube2e2 | -0.221
87 | CGGUGGAAAUACCAGGAUGTT against Tshb | 0.406
88 | GGUUUUGUUAUGGUAAGUCTT against Vdr | -0.573

Row | Sequence | z-score
89 | GGAUAUCCUUUCAAUAGAATT against Mcf2 | -0.225
90 | GGUGAUCCUAAGAAAGUCCTT against Ireb2 | 1.07
91 | GCUGAAGCAUACAUUUGUGTT against Tas2r137 | -0.226
92 | GCACCCAUAUCAACGAGGUTT against Olfr924 | 0.484
93 | GGGUAGUUUUGACUUUGUUTT against Schip1 | 0.472
94 | CGAUGAGCUAAGAGAGUCCTT against Cand2 | 3.09 (active)
95 | CCUAAGCUUAUCUCAUAUUTT against 4930449I24Rik | -0.572
96 | GGACAUCAGUUGUCCUAGCTT against Ano6 | -0.285
97 | GGAUUCUGAAGUGUAAAGATT against Icos | -0.764
98 | GGAACAUUGGCAUCACGACTT against Acy1 | 0.901
99 | GAGACAAUUGUAACAUUCUTT against Olfr176 | 1.2
100 | GCUGGUGGCAAUCAGAAAATT against Nppc | 0.121
101 | GCUCGAAGAAAGGCCCUGATT against B430306N03Rik | -0.509
102 | GGGAACAAGGAACUCAAAGTT against Cadm1 | 1.69
103 | CAGCUGAGAUUGAUGGCCATT against Olfr313 | -0.6
104 | GCAGUCGCUUUGUUUUAUATT against Olfr1204 | -0.225
105 | CGUAAGUGGACGACGGUUCTT against Kcnd3 | 0.106
106 | GACCUUCCAGGUCAAGUUGTT against Plcg1 | 2.56 (active)
107 | GGAUGACUCUAUCUUUCUATT against Igfbp4 | 0.892
108 | GGCUUUAGCAGAUGAGCGATT against Sptbn4 | -0.0568
